This passage reports growth inhibition results from PubChem BioAssay (NCI).

Test [1] in a line: NCI Yeast Anticancer Drug Screen. Data for the rad50 strain (AID 155).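 Note: 0% = growth of vehicle-only cultures of the same strain.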 Conditions: S. cerevisiae rad50 strain growth inhibition, active compounds read high; at 50.0 µM unless noted. In short, it runs like this: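 Genetically altered yeast (DNA repair pathway); compound treatment; growth inhibition vs vehicle ctrl.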
A short description of test [2]: NCI Yeast Anticancer Drug Screen. Data for the mec2-1 strain (AID 157). Conditions: S. cerevisiae mec2-1 strain, active compounds read high; at 50.0 µM unless noted. In short, it runs like this: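 Mutant yeast (mec2-1) grown with compound; growth inhibition relative to vehicle control reported.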
The nature of test [3]: NCI Yeast Anticancer Drug Screen. Data for the sgs1 mgt1 strain (AID 161).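 Note: 0% = growth of cultures given vehicle only.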 The settings on record: S. cerevisiae sgs1 mgt1 strain, active compounds read high; at 50.0 µM unless noted. In outline: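 This yeast growth screen uses a strain with defined DNA-repair lesions; compound-treated growth is compared with vehicle-treated growth.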
A short description of test [4]: NCI Yeast Anticancer Drug Screen. Data for the cln2 rad14 strain (AID 165).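 Note: 0% = growth equal to vehicle treated cultures.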 The settings on record: S. cerevisiae cln2 rad14 strain, active compounds read high; at 50.0 µM unless noted. In outline:
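Readout is yeast growth inhibition versus vehicle-treated controls, using a strain with cln2 and rad14 alterations exposed to compound.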

Test [5] is described as follows: NCI Yeast Anticancer Drug Screen. Data for the bub3 strain (AID 167). Conditions: S. cerevisiae bub3 mutant strain, active compounds read high; at 50.0 µM unless noted. In outline:
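Yeast carrying a defined mutation is treated with each compound, and growth is compared with that of vehicle-exposed cells to give inhibition.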

A short description of test [6]: NCI Yeast Anticancer Drug Screen. Data for the mlh1 rad18 strain (AID 175). The settings on record: S. cerevisiae mlh1 rad18 strain growth inhibition, active compounds read high; at 50.0 µM unless noted. In outline:
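Genetically defined yeast (DNA repair-deficient) exposed to compounds; growth inhibition determined relative to vehicle.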

Molecules are shown by their SMILES. “And” between values parts separate entries of the source, which are not always exact repeats. Identical values can stand only once. This is part of a sample that, as a whole, favours compounds with a hit. Of some 79,000 tested, about 15% had one in any assay. Values without a mark were called inactive. The source made the active and inactive calls. Cut-off read from the data, not from the text of the source: active = growth inhibition above about 70%; inactive = the rest.

For the compound `Cc1cc([N+](=O)[O-])ccc1P(=O)(O)O`, the growth inhibition is 8.55% in test [1]; 7.6% in test [2]; 0% in test [3]; -0.65% in test [4]; -3.8% in test [5]; -7.95% in test [6].
Turning to `COC(=O)C(C(=O)OC)C1CCCC(=O)C1` (stereo not given), the growth inhibition is -2.3% in test [1]; -10% in test [2]; -10.6% in test [3]; -6.7% in test [4]; -24.7% in test [5]; 13.8% in test [6].
On to `COc1cc2c(cc1C(C)c1ccc(Cl)cc1)OCO2` (stereo not given), for which the growth inhibition in test [1] was 12.8%; in test [2] it was -1.55%; in test [3] it was -1.6%; in test [4] it was 21%; in test [5] it was 20.2%; in test [6] it was 4.9%.
As for `CCCC1N[C@H](C(=O)O)CS1` (stereo not given in full), the growth inhibition in test [1] was 15.7%; in test [2], 7.1%; in test [3], -1.85%; in test [4], 7.2%; in test [5], 10.1%; in test [6], -3.85%.
Consider `CCN(CC)CCN(CC)C(=S)Nc1ccccc1`, for which the growth inhibition is 1.75% in test [1]; 21.2% in test [2]; 23.2% in test [3]; -4.65% in test [4]; 2% in test [5]; 12.2% in test [6].
As to `Cc1ccc(N2C(=O)CC(N3CCCCC3)C2=O)cc1` (stereo not given), the growth inhibition in test [1] was 29.1%; in test [2], 37.7%; in test [3] it was 68.2%; in test [4] it was 13.2%; in test [5] it was -2.05%; in test [6] it was 80.2% (active).
Consider `C[N+]1(Cc2csc(-c3ccc(Cl)cc3)n2)CCCC1`, for which the growth inhibition is -12.5% in test [1]; -23.1% in test [2]; 4.55% in test [3]; 9.75% in test [4]; -5.7% in test [5]; -11.7% in test [6].
Regarding `CCn1c(=O)n(Cc2ccccc2)c(=O)c2ccccc21`, the growth inhibition in test [1] was 19.6%; in test [2] it was 8.95%; in test [3], 24.8%; in test [4], 10.8%; in test [5], -4.7%; in test [6], 30.3%.
As to `CO/C(=N\N=C\c1ccc(C(F)(F)F)cc1)c1ccncc1`, the growth inhibition in test [1] is 54.5%; in test [2], 18.9%; in test [3] it was 35.3%; in test [4], 22.4%; in test [5] it was 30.9%; in test [6], 15.3%.
On to `CCOC(=O)c1sc2c(c1OC(=O)c1ccc(OC)cc1)c(=O)n(-c1ccccc1)c(=S)n2-c1ccccc1`, for which the growth inhibition in test [1] was 39.5%; in test [2], 9.65%; in test [3] it was 23.4%; in test [4] it was 17.5%; in test [5], 31%; in test [6], 38.4%.
As for `CN(CCO)CCCC1COc2ccccc2O1` (stereo not given), the growth inhibition in test [1] was -31.6%; in test [2] it was -39.1%; in test [3] it was -21.1%; in test [4], 6.5%; in test [5], -8.65%; in test [6], -8.35%.
As for `O=C(NSN1CCOCC1)c1ccccc1`, the growth inhibition is 38.8% in test [1]; 25.8% in test [2]; 30% in test [3]; -45.6% in test [4]; 2.5% in test [5]; 38% in test [6].
For `N#CC1=C(N)OC(C2CC2)=C(C#N)C1c1ccco1` (stereo not given), the growth inhibition is -9.75% in test [1]; -14.1% in test [2]; -11.1% in test [3]; 4.45% in test [4]; -24.8% in test [5]; -11.9% in test [6].
For the compound `CC(Oc1ccc(OCC2CCCCC2)cc1)C(=O)N(CCO)CCO` (stereo not given), the growth inhibition in test [1] is 21.2%; in test [2], -19.9%; in test [3], 25.6%; in test [4], 11.9%; in test [5], -43.4%; in test [6], 6.65%.
As for `COC1=NS(=O)(=O)C2CCCCCCC2O1` (stereo not given), the growth inhibition is 11.1% in test [1]; -2.85% in test [2]; 1.15% in test [3]; -74.2% in test [4]; 10.6% in test [5]; -7.4% in test [6].
As for `CCOC(=O)NNC(=O)Nc1ccc(O[Si](C)(C)C)cc1`, the growth inhibition in test [1] is 13.4%; in test [2] it was 10%; in test [3], 10.3%; in test [4], 17.1%; in test [5], 9.75%; in test [6], 10.9%.
For `Cc1c2c(c(C)c3c1C(=O)c1cc4c(cc1C3=O)OCO4)OC(C)(C)O2`, the growth inhibition in test [1] is 14.3%; in test [2], 0.35%; in test [3], 21.4%; in test [4], 8.95%; in test [5], 11.6%; in test [6], 23.1%.
Turning to `N#Cc1ccc(-c2ccc(C#N)cc2)cc1`, the growth inhibition in test [1] was -19.4%; in test [2], -23.3%; in test [3], -14.1%; in test [4] it was 9.05%; in test [5], -20.1%; in test [6] it was 7.05%.
Consider `Nc1cc(N)c(N)cc1N`, for which the growth inhibition in test [1] is -30.1% and -6.2%; in test [2], 16.8% and -29.1%; in test [3], 13% and -4.9%; in test [4], -1.7% and 21.8%; in test [5] it was 41.7% and -13.9%; in test [6], 15% and 8.75%.
In the case of `N#Cc1c(N2CCCC2)nsc1Nc1ccc(F)cc1`, the growth inhibition was 2.6% in test [1]; 2.85% in test [2]; 0.8% in test [3]; -16% in test [4]; 4.4% in test [5]; -9% in test [6].
